# IL-1B inflam inh: qHTS for Inhibitors of Inflammasome Signaling: IL-1-beta AlphaLISA Primary Screen; THP-1 LPS/ATP IL-1B secretion, AlphaLISA, 16 h; stronger effect = lower value; activity change, % at 57.5 µM; hit rate 4.7% among 360,000; in the data active = activity change below about -50%; inconclusive = mostly about -30% to -49%
#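 THP-1 cells pretreated 1 hr with compounds (up to 57.5 uM final), then stimulated with LPS (250 ng/mL final) plus ATP (1.25 mM final); secreted IL-1B measured by AlphaLISA after 16 hr, decreased signal indicating inhibition.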
# TDP1 cell noCPT: qHTS for Inhibitors of human tyrosyl-DNA phosphodiesterase 1 (TDP1): qHTS in cells in absence of CPT | DT40 Tdp1-/- hTDP1 cells, no CPT, ATP luminescence, 48 h | Potency, µM (titrated, usually from 46.2 µM), inactives show at the top dose activity change, negative = growth inhibition, hits mostly inhibitors | hit rate 15% among 420,000 | AID 686978, 2013; also: potency is read from the fitted curve at half-maximal effect; nearly all actives have a fitted effect of over 55% in size
#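 Stably hTDP1-transfected Tdp1-null chicken DT40 cells were treated with library compounds minus camptothecin and grown for at least 48 hr at 37 °C, after which cellular ATP was quantified by luminescence.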
# Six1-Eya2 inh: qHTS Assay for Inhibitors of the Six1/Eya2 Interaction. hit rate 0.56% among 360,000. activity change, % (no concentration beside the values). AlphaScreen GST-Six1/His-Eya2 binding, biochemical; stronger effect = lower value; in the data active = activity change below about -65%; inconclusive = mostly about -30% to -63%
# Target sequence (O00167 whole entry, looked up): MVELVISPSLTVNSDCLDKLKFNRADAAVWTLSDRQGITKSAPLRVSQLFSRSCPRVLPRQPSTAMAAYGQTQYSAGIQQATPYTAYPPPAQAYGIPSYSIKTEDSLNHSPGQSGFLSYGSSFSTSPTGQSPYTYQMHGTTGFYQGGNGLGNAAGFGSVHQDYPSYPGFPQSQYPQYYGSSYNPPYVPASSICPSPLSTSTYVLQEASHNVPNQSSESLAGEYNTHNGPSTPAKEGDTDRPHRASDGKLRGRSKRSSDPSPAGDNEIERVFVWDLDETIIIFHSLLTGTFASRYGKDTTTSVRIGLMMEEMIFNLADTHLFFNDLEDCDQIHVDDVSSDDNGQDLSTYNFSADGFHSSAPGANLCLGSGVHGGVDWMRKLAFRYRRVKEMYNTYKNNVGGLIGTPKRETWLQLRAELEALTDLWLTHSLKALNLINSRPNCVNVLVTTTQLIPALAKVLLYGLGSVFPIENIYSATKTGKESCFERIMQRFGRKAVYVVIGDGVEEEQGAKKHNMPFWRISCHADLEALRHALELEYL
# Target sequence (Q15475 whole entry, looked up): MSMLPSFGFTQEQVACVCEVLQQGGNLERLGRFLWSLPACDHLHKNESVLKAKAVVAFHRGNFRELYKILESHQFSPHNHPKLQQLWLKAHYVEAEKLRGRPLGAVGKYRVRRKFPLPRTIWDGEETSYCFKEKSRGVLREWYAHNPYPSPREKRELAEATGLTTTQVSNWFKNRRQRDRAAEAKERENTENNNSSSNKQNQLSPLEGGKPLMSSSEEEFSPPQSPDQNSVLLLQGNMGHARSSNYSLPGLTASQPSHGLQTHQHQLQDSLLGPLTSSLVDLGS
#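 GST-Six1 + His-Eya2 (5X stock: 250/500 nM); Tris pH 8.0, 300 mM NaCl, 0.05% BSA, 0.02% Tween 20; GSH donor/Ni acceptor beads; 1 h 37 °C dark; AlphaScreen readout.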
# CtBP-E1A inh: qHTS Assay for Inhibitors of the CtBP/E1A Interaction | CtBP / adenovirus E1A interaction (AlphaScreen) | AlphaScreen GST-E1A/His-CtBP binding, 1536-well; stronger effect = lower value | activity change, % (no concentration beside the values) | hit rate 0.49% among 340,000 | AID 651724, 2012; in the data active = activity change below about -65%; inconclusive = mostly about -30% to -63%
#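 Protein mix (5X: 125 nM each GST-E1A, His-CtBP) was incubated with pinned compound 2 h at 37 deg C in dark, in 50 mM Tris pH 8.0 buffer with 300 mM NaCl. Glutathione donor and nickel acceptor beads followed; AlphaScreen signal read after 1 h.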
# DT40 TDP1 CPT: qHTS for Inhibitors of human tyrosyl-DNA phosphodiesterase 1 (TDP1): qHTS in cells in presence of CPT; chicken DT40 Tdp1-/-;hTDP1 cells + 20 nM CPT, ATP luminescence, 48 h; hit rate 12% among 420,000; Potency, µM (highest dose often 46.2 µM), for the others: at the highest dose activity change, negative = growth inhibition, actives largely listed as inhibitors; AID 686979, 2013; also: potency is read from the fitted curve at half-maximal effect; nearly all actives have a fitted effect of over 55% in size
#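 Chicken DT40 Tdp1-/- cells stably complemented with human TDP1 were seeded at 400 cells/well in medium containing 20 nM camptothecin, exposed to pin-transferred compounds, and grown at 37 °C for at least 48 hr. Viability was read as ATP luminescence.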
# TDP1 inh: qHTS Assay for Inhibitors of Tyrosyl-DNA Phosphodiesterase (TDP1); recombinant TDP1, AlphaScreen DNA substrate cleavage; Tyrosyl-DNA phosphodiesterase 1 (Homo sapiens), Q9NUW8; AID 485290, 2010; Potency, µM (doses to about 130 µM), inactives show top-dose activity change, negative = inhibition, usual class: inhibitors; hit rate 0.28% among 350,000; also: potency is read from the fitted curve at half-maximal effect; nearly all actives have a fitted effect of over 40% in size
#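 E. coli-derived human Tdp1, 1 nM final. Cpd preinc 15 min RT; substrate 15 nM final, 5 min RT; AS bead mix 10 ug/ml final, 10 min RT. Signal loss = tyrosine-FITC cleavage. No-enzyme wells = max signal.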
# * marks the source's active call; other numbers are inactive results; ? = inconclusive; · = no result given; [ ] = dose if it differs, or a comment. Compounds with a hit are over-represented: about 18% of the library has one in this group of screens. Unless noted, calls follow the shape of the dose curve; as a rule, active = well fitted curve in the direction sought with a large enough effect; inconclusive = small, poorly fitted or top-dose-only effect, or another doubt; inactive = no such curve, though single readings can be large; an effect the other way counts as inactive or inconclusive. % is scaled to controls: 0 for no effect and ±100 for the full control effect.
SMILES,IL-1B inflam inh,TDP1 cell noCPT,Six1-Eya2 inh,CtBP-E1A inh,DT40 TDP1 CPT,TDP1 inh
O=c1c2ccccc2n2c(-c3ccc(F)c(F)c3)nnc2n1CCc1ccccc1,·,?,·,·,?,5.7%
O=[N+]([O-])c1ccc(CS(=O)(=O)c2ncn[nH]2)cc1,7.3,-3.9%,-0.1,5.3,28.1%,·
CCN1C/C(=N\S(=O)(=O)/N=C2\CN(CC)C(=O)N2CC)N(CC)C1=O,19.4,14.9%,-0.3,8.4,-7.4%,-2.6%
CSc1ncnc2c1ncn2CCCNc1ccc(C)c(C)c1,22.9,20.6µM*,-15.6,-3.6,?,·
CN(Cc1ccco1)c1ncnc2ccc(-c3ccccc3Cl)cc12,·,?,·,·,20.6µM*,4.2%
O=C(Nc1ccccc1Cl)N(Cc1nc2ccccc2c(=O)[nH]1)Cc1cccs1,-2.3,?,16.8,9.6,?,1.4%
CCc1cccc(C)c1NC(=O)C1CCCO1 (stereo not drawn),-6.0,-12.1%,13.3,3.7,-9.4%,-1.0%
CCOC(=O)C(=Cc1c[nH]c2ccc(S(=O)(=O)N(C)C)cc12)C(=O)OCC,-100.9*,16.4µM*,1.3,1.3,?,·
CCOC(=O)[C@]12CCC=C1N(Cc1cccc3ccccc13)C(=O)[C@H](CC(=O)NCCCN1CCCC1=O)C2,-4.6,?,-1.3,0.9,?,·
Cc1cc(Cl)ccc1OCC(=O)N(Cc1ccc(N(C)C)cc1)CC1CCCO1 (stereo not drawn),·,25.9µM*,·,·,?,11.6%
CCOC(=O)c1cccc(NC(=O)CCc2c(C)nc3cc(-c4ccc(Cl)cc4)nn3c2C)c1,·,16.4µM*,·,·,20.6µM*,9.2%
Cc1ccc(NC(=O)CN(C)S(=O)(=O)c2ccc3c(c2)n(C)c(=O)c(=O)n3C)c(C)c1,10.9,?,-0.1,8.7,18.4µM*,1.1%
COc1ccc(CCNC(=O)c2ccc3c(c2)sc2nc(-c4ccccc4)cn23)cc1OC,·,7.31µM*,·,·,5.17µM*,3.9%
CCN(CC)c1cccc(OC2=NS(=O)(=O)c3ccccc32)c1,3.5,16.4µM*,-6.5,0.2,8.2µM*,9.8%
Cc1ccccc1Nc1nc(=O)c2cc([N+](=O)[O-])ccc2s1,-13.8,?,-4.3,-9.0,?,2.7%
CN1CCN(C(=O)CCCOc2cc(=O)n(C)c3ccccc23)CC1,?,-24.6%,-4.7,0.0,-16.1%,6.8%
O=C(Cn1c(=O)nc(-c2ccccc2)c2ccccc21)N1CCN(c2ccc(F)cc2)CC1,·,-19.7%,·,·,17.0%,6.2%
COc1ccc(/C(C)=N/NC(=O)c2ccccc2N)cc1,-21.1,-0.4%,2.7,6.1,28.6%,0.0%
COc1cc(NC(=O)c2cccc(Cl)c2)c(OC)cc1NC(=O)CN1CCCCC1,-78.7*,?,-25.6,-21.8,?,2.8%
CCCCN(CC)S(=O)(=O)c1ccc(C(=O)N(CCCN(C)C)c2nc3cc(C)cc(C)c3s2)cc1,-178.3*,23.1µM*,-26.7,-14.5,?,-5.8%
COc1ccc(Cl)cc1NC(=O)CN(c1cccc(C)c1C)S(=O)(=O)c1ccccc1,·,23.1µM*,·,·,23.1µM*,·
COc1cc(-c2nc3ccccn3c2Nc2ccccc2C)ccc1O,·,?,·,·,?,2.5%
COc1ccc(/C=C2/Sc3ccc(C(=O)NCCN4CCCCCC4)cc3NC2=O)cc1,-89.7*,3.26µM*,-19.6,·,3.66µM*,6.9%
CCC(=O)c1ccc(N2CCN(C(=O)c3ccccc3F)CC2)c(F)c1,0.0,20.6µM*,10.4,2.7,10.3µM*,7.9%
C#CCCCO/N=C1/C[C@@H](O)[C@@H](O)[C@@H]2[C@@H]3C(=O)N([C@@H](C)c4ccccc4)C(=O)[C@H]3CC[C@@H]12,·,·,·,·,·,4.8%[21 µM]
SMILES,IL-1B inflam inh,TDP1 cell noCPT,Six1-Eya2 inh,CtBP-E1A inh,DT40 TDP1 CPT,TDP1 inh
CC(C)c1ccc(C(=O)NCCCNC(=O)c2cnccn2)cc1,29.1,16.8%,1.3,13.1,-20.2%,2.3%
O=C(Nc1ccnn1C1CCN(C(=O)c2ccccc2C(F)(F)F)CC1)C1CC1,13.8,-22.8%,0.0,4.8,-23.4%,1.9%
Cn1c(=O)n(C)c2cc(N3CCOCC3)c(NC(=O)c3c(F)cccc3F)cc21,·,-27.9%,·,·,?,7.5%
COc1ccc(Nc2ccc3c(c2)=NC2(CCCCC2)[N+]=3[O-])cc1,-97.0*,2.59µM*,-24.4,-1.3,2.59µM*,11.3%
CC(=O)Nc1ccc(S(=O)(=O)N2c3ccc(F)cc3CCC2C)cc1 (stereo not drawn),75.0,5.8µM*,-4.7,-2.5,7.31µM*,·
Cn1c(=O)c(CCc2ccccc2)nc2cnc(N3CCOCC3)nc21,·,8.9%,·,·,-7.6%,·
N#CCCN1CCCc2cc(N=Nc3ccc(C(F)(F)F)cc3)ccc21,?,?,?,?,?,12.3%
COc1ccccc1NS(=O)(=O)c1cc(NC(=O)c2ccccc2F)ccc1N1CCOCC1,0.8,13µM*,-17.1,-10.8,16.4µM*,-1.8%
COc1ccc(S(=O)(=O)Cc2ccc(C(=O)NCc3cccs3)o2)cc1,19.6,-7.7%,-5.3,1.8,-19.5%,2.6%
COc1ccc(S(=O)(=O)NCc2ccccn2)cc1NC(=O)c1ccccc1C,23.7,4.61µM*,22.4,-9.4,4.11µM*,-2.1%
O=C(COc1ccccc1F)Nc1ccc(Cl)c(-c2nc3ccccc3[nH]2)c1,·,13µM*,·,·,?,2.6%
COc1cc(CCC(=O)OCC(=O)NCc2ccccc2)cc(OC)c1OC,4.4,1.9%,-0.2,-17.5,4.0%,0.0%
COc1ccc(C(=O)N=C2SC3CS(=O)(=O)CC3N2Cc2ccccc2)cc1OC (stereo not drawn),?,-12.7%,-0.8,-0.4,?,0.6%

# Source: PubChem BioAssay
